# The supplement of paper PMC8728848
# Shown is part of a subset that was picked to be rich in the strongest signals.
# Assays:
# Assay in all cases: glycan array binding signal (z-score within array); higher = stronger binding
# Settings in all cases: glycan notation: IUPAC condensed, linker removed
# [1] = target: Fuc(a1-2)Gal(b1-3)GlcNAc(b1-3)[Gal(b1-4)GlcNAc(b1-6)]Gal(b1-4)Glc
# Outline: (§1)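 The Consortium for Functional Glycomics database supplied 3228 glycan arrays, of which those lacking an available protein sequence were dropped. The binding signal, a within-array Z-score, was averaged across arrays of the same protein sequence and across linkers. Negative scores can be read as non-binding.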
# [2] = target: Fuc(a1-2)Gal(b1-4)GlcNAc(b1-3)Gal(b1-4)GlcNAc
# Outline: as §1
# [3] = target: Fuc(a1-2)Gal(b1-4)GlcNAc6S
# Outline: as §1
# [4] = target: Fuc(a1-2)Gal(b1-4)[Fuc(a1-3)]GlcNAc(b1-2)[Fuc(a1-2)Gal(b1-4)[Fuc(a1-3)]GlcNAc(b1-4)]Man(a1-3)[Fuc(a1-2)Gal(b1-4)[Fuc(a1-3)]GlcNAc(b1-2)Man(a1-6)]Man(b1-4)GlcNAc(b1-4)GlcNAc
# Outline: as §1
# [5] = target: Fuc(a1-2)[Gal(a1-3)]Gal(b1-4)GlcNAc
# Outline: as §1
# [6] = target: Fuc(a1-3)[Gal(b1-4)]GlcNAc(b1-2)Man(a1-3)[Fuc(a1-3)[Gal(b1-4)]GlcNAc(b1-2)Man(a1-6)]Man(b1-4)GlcNAc(b1-4)GlcNAc
# Outline: as §1
# [7] = target: Fuc(a1-3)[Gal(b1-4)]GlcNAc(b1-2)Man(a1-3)[Fuc(a1-3)[Gal(b1-4)]GlcNAc(b1-2)Man(a1-6)]Man(b1-4)GlcNAc(b1-4)[Fuc(a1-6)]GlcNAc
# Outline: as §1
# [8] = target: Fuc(a1-3)[Gal(b1-4)]GlcNAc(b1-6)GalNAc
# Outline: as §1
# Gal(a1-3)Gal = target: Gal(a1-3)Gal
# Outline: as §1
# [9] = target: Gal(a1-3)Gal(b1-4)GlcNAc(b1-2)Man(a1-3)[Gal(a1-3)Gal(b1-4)GlcNAc(b1-2)Man(a1-6)]Man(b1-4)GlcNAc(b1-4)GlcNAc
# Outline: as §1
# [10] = target: Gal(a1-3)[Gal(a1-4)]Gal(b1-4)GlcNAc
# Outline: as §1
# Gal(a1-6)Glc = target: Gal(a1-6)Glc
# Outline: as §1
# [11] = target: Gal(b1-3)GlcNAc(b1-2)[Gal(b1-3)GlcNAc(b1-6)]Man(a1-6)[Gal(b1-3)GlcNAc(b1-2)Man(a1-3)]Man(b1-4)GlcNAc(b1-4)GlcNAc
# Outline: as §1
# [12] = target: Gal(b1-3)GlcNAc(b1-3)Gal(b1-3)GlcNAc
# Outline: as §1
# [13] = target: Gal(b1-3)GlcNAc(b1-3)Gal(b1-4)GlcNAc(b1-3)Gal(b1-4)GlcNAc(b1-2)[Gal(b1-3)GlcNAc(b1-3)Gal(b1-4)GlcNAc(b1-3)Gal(b1-4)GlcNAc(b1-6)]Man(a1-6)[Gal(b1-3)GlcNAc(b1-3)Gal(b1-4)GlcNAc(b1-3)Gal(b1-4)GlcNAc(b1-2)Man(a1-3)]Man(b1-4)GlcNAc(b1-4)[Fuc(a1-6)]GlcNAc
# Outline: as §1
# [14] = target: Gal(b1-3)GlcNAc(b1-3)Gal(b1-4)GlcNAc(b1-6)[Gal(b1-3)GlcNAc(b1-3)]Gal(b1-4)Glc
# Outline: as §1
# [15] = target: Gal(b1-3)GlcNAc(b1-6)[Gal(b1-3)]GalNAc
# Outline: as §1
# [16] = target: Gal(b1-3)[Neu5Ac(b2-6)]GalNAc
# Outline: as §1
# [17] = target: Gal(b1-4)GlcNAc(b1-3)Gal(b1-4)GlcNAc(b1-3)Gal(b1-4)GlcNAc(b1-2)Man(a1-3)[Gal(b1-4)GlcNAc(b1-3)Gal(b1-4)GlcNAc(b1-3)Gal(b1-4)GlcNAc(b1-2)Man(a1-6)]Man(b1-4)GlcNAc(b1-4)GlcNAc
# Outline: as §1
# [18] = target: Gal(b1-4)GlcNAc(b1-3)Gal(b1-4)GlcNAc(b1-3)Gal(b1-4)GlcNAc(b1-3)Gal(b1-4)GlcNAc(b1-3)Gal(b1-4)GlcNAc(b1-2)[Gal(b1-4)GlcNAc(b1-3)Gal(b1-4)GlcNAc(b1-3)Gal(b1-4)GlcNAc(b1-3)Gal(b1-4)GlcNAc(b1-3)Gal(b1-4)GlcNAc(b1-6)]Man(a1-6)[Gal(b1-4)GlcNAc(b1-3)Gal(b1-4)GlcNAc(b1-3)Gal(b1-4)GlcNAc(b1-3)Gal(b1-4)GlcNAc(b1-3)Gal(b1-4)GlcNAc(b1-2)Man(a1-3)]Man(b1-4)GlcNAc(b1-4)[Fuc(a1-6)]GlcNAc
# Outline: as §1
# Gal(b1-4)GlcNAc6P = target: Gal(b1-4)GlcNAc6P
# Outline: as §1
# Gal3S(b1-3)GalNAc = target: Gal3S(b1-3)GalNAc
# Outline: as §1
# Gal3S(b1-4)Glc = target: Gal3S(b1-4)Glc
# Outline: as §1
# [19] = target: Gal3S(b1-4)[Fuc(a1-3)]Glc6S
# Outline: as §1
# Gal3S4S(b1-4)GlcNAc = target: Gal3S4S(b1-4)GlcNAc
# Outline: as §1
# Gal3S6S(b1-4)GlcNAc = target: Gal3S6S(b1-4)GlcNAc
# Outline: as §1
binder,measurement,setting,value
"Ovorubin (Pomacea canaliculata), J7I2T6 (protein) MFVATSLLLAIATLVVRASPHNYLIMDIEPPKSVSERDILNLLSPLQVKHSFRVTGSTRLLIVIRLDAQSYEKLDEITVPGKVEVIPAVNMADTMERCGVSWPRVELTDDNVTLFESESTLTDVTKEQLKAMLIGYGEHMSGLLQAHRFEYYQAAGATPHRHFVFVNSVPDEIEVFGREGVDIWGGPGEFVVKPQYVTRI",glycan array binding signal (z-score),[1],0.184
same,glycan array binding signal (z-score),[2],0.006
same,glycan array binding signal (z-score),[3],0.049
same,glycan array binding signal (z-score),[4],0.485
same,glycan array binding signal (z-score),[5],-0.498
same,glycan array binding signal (z-score),[6],0.055
same,glycan array binding signal (z-score),[7],-0.362
same,glycan array binding signal (z-score),[8],0.355
same,glycan array binding signal (z-score),Gal(a1-3)Gal,-0.576
same,glycan array binding signal (z-score),[9],0.572
same,glycan array binding signal (z-score),[10],7.96
same,glycan array binding signal (z-score),Gal(a1-6)Glc,-1.13
same,glycan array binding signal (z-score),[11],4.93
same,glycan array binding signal (z-score),[12],-0.763
same,glycan array binding signal (z-score),[13],2.9
same,glycan array binding signal (z-score),[14],-0.801
same,glycan array binding signal (z-score),[15],0.3
same,glycan array binding signal (z-score),[16],-0.862
same,glycan array binding signal (z-score),[17],0.387
same,glycan array binding signal (z-score),[18],2.67
same,glycan array binding signal (z-score),Gal(b1-4)GlcNAc6P,-0.461
same,glycan array binding signal (z-score),Gal3S(b1-3)GalNAc,0.802
same,glycan array binding signal (z-score),Gal3S(b1-4)Glc,-0.766
same,glycan array binding signal (z-score),[19],3.72
same,glycan array binding signal (z-score),Gal3S4S(b1-4)GlcNAc,9.33
same,glycan array binding signal (z-score),Gal3S6S(b1-4)GlcNAc,4.31
